Each structure is given as a SMILES string. Results filed as inconclusive are left out. Active and inactive are the calls of the source. How the source made its calls: active means hit-call score of the fitted dose curve at least 0.9, where 1 is the maximum; inconclusive means response in the unintended direction; inactive means score below 0.9.

In this test the target is Oxysterols receptor LXR-beta (Homo sapiens) (UniProt P55055). As to the kind of experiment: ATG_LXRb_TRANS: Attagene TRANS-FACTORIAL HepG2 Assay for human Liver X Receptor beta (LXRb) (AID 2282981). The note with it: HepG2 Attagene TRANS GAL4-LXRb reporter, mRNA. The method, then: ATG_TRANS is a cell-based, multiplexed-readout assay that uses HepG2, a human liver cell line, with measurements taken at 24 hours after chemical dosing in a 24-well plate.ATG_LXRb_TRANS is one of 30 assay component(s) measured or calculated from the ATG_TRANS assay. It is designed to make measurements of mRNA induction, a form of inducible reporter, as detected with fluorescence intensity signals by Reverse transcription polymerase chain reaction (RT-PCR) and Capillary electrophoresis technology.Data from the assay component ATG_LXRb_TRANS was analyzed into 1 assay endpoint. This assay endpoint, ATG_LXRb_TRANS, was analyzed in the positive analysis fitting direction relative to DMSO as the negative control and baseline of activity. Using a type of inducible reporter, measures of mRNA for gain-of-signal activity can be used to understand the reporter gene at the transcription factor-level as they relate to the gene NR1H2. Furthermore, this assay endpoint can be referred to as a primary readout, because this assay has produced multiple assay endpoints where this one serves a reporter gene function. To generalize the intended target to other relatable targets, this assay endpoint is annotated to the nuclear receptor intended target family, where the subfamily is non-steroidal.
Sequence of Oxysterols receptor LXR-beta (Homo sapiens) (P55055 whole entry, looked up, the tested form may be a part): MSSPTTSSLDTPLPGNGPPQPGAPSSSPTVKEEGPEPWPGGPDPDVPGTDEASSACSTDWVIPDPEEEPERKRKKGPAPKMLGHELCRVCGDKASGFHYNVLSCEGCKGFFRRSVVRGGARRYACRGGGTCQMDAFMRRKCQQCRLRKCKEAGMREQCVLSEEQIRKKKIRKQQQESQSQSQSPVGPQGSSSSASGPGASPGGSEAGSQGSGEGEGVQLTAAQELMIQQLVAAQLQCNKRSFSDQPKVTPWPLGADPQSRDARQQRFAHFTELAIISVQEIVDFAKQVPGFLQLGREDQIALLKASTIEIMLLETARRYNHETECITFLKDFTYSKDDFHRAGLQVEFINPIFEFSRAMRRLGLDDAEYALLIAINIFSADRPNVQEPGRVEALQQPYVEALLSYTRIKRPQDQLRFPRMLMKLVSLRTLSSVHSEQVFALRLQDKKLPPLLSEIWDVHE
Human liver HepG2 cells are transiently transfected with multiple reporter transcription units (MRTUs) in 6-well plates using FuGene 6 reagent (Roche; 3 ml FuGene/1 mg DNA). The MRTU constructs are regulated by a cis-regulating element (promoter). […] A major difference between the CIS and TRANS system is that in CIS activities of endogenous TFs are measured, whereas the TRANS assay evaluates changes in activities of exogenous, chimeric NR-Gal4 proteins. […] At the end of 24 hour incubation, total RNA was isolated using TriZol reagent (Invitrogen). The isolated RNA is then reverse-transcribed using oligo(dT) primer and Mo-MLV reverse transcriptase (Invitrogen) with DNAse I (Ambion) treatment for 30 min. The one-tenth of the produced cDNA was amplified by PCR using Taq DNA polymerase (Invitrogen) and two reporter sequence-specific primers. The PCR products were fluorescently labeled by primer extension with 6-arboxyfluorescein (6-FAM) 5'-labeled reporter sequence-specific primer (2 min at 95 C, 20 s at 68 C and 10 min at 72 C) and these products were digested with 5U of HpaI (New England Biolabs) for 2h at 37 C. The fragments were purified using Qiaquick PCR columns (Qiagen), analyzed on an ABI 3130xL genetic analyzer (Applied Biosystems) with peak positions identified by using a set of X-rhodamine (ROX)-labeled MapMarker1000 molecular weight standards (BioVentures). The raw capillary electrophoresis data was processed using Attagraph software (Attagene).
As to `N#CCC#N`, the compound was called inactive.
In the case of `O=C(Cc1ccccc1)OCCc1ccccc1`, the outcome was inactive.
`O=C(Nc1ccc(Br)cc1)c1cc(Br)cc(Br)c1O`: the result was inactive.
Take `CC1CC(=O)O1` (stereo not given): the call was inactive.
The entry for `N#Cc1ccccc1N` is “inactive”.
With `O=CCCl`, the compound was classed as inactive.
The entry for `CCOC(=O)C(SP(=S)(OC)OC)c1ccccc1` (stereo not given) is “inactive”; for `Nc1cccnc1` it is “inactive”.
Consider `O=NN1CCCCCC1`, for which the outcome was inactive.
The entry for `CNC(=O)CSP(=O)(OC)OC` is “inactive”.
The result for `Cc1cc(Cl)ccc1O` reads “inactive”.
On to `CCCCN(CCCC)C(=S)S`, for which the call was inactive.
The result for `Cl[C@H]1OCCO[C@@H]1Cl` reads “inactive”.
The result for `C=CCc1ccccc1O` reads “inactive”; that for `CCCCCCCCCCCCCl`, “inactive”.
The result for `NC(=O)c1ccc(N)nc1` reads “inactive”; that for `Brc1c(Br)c(Br)c(Oc2c(Br)c(Br)c(Br)c(Br)c2Br)c(Br)c1Br`, “inactive”; that for `C[CH2][Hg][S]c1ccccc1C(=O)O`, “inactive”.
Take `Oc1cc(Cl)c(Cl)cc1Cl`: the compound was classed as inactive.
The result for `c1ccc(-c2cccc(-c3ccccc3)c2)cc1` reads “inactive”.
With `CC(C)(C#N)N=NC(C)(C)C#N`, the outcome was inactive.
In the case of `CCOC(=O)OC1=C(c2cc(C)ccc2C)C(=O)NC12CCC(OC)CC2` (stereo not given), the compound was called inactive.
As for `CN(C)c1ccc(N=O)cc1`, the result was inactive.
In the case of `CCOP(=S)(OCC)SCSc1cc(Cl)ccc1Cl`, the outcome was inactive.
Consider `C=C(C)[C@@H]1CC=C(C=O)CC1`, for which the call was inactive.
The result for `Nc1nc(=S)[nH][nH]1` reads “inactive”.
With `C=CC(F)(C(F)(F)F)C(F)(F)C(F)(F)F` (stereo not given), the call was inactive.
The result for `CCN(CC)C(=O)C(Cl)=C(C)OP(=O)(OC)OC` reads “inactive”; that for `O=C1C=CC(=O)c2ccccc21`, “inactive”.
Consider `CC(C)(C)c1ccc(CCOc2ncnc3ccccc23)cc1`, for which the outcome was inactive.
Turning to `COC(F)(C(F)(F)C(F)(F)F)C(F)(C(F)(F)F)C(F)(F)F` (stereo not given), the compound was called inactive.
For the compound `C[C@]12CC[C@@H](O)C[C@@H]1CC[C@@H]1[C@@H]2CC[C@]2(C)C(=O)CC[C@@H]12`, the outcome was inactive.
The result for `C[N+](C)(C)Cc1ccccc1` reads “inactive”.
In the case of `O=c1[nH]c(=O)n(Cl)c(=O)n1Cl`, the compound was called inactive.
The result for `CC(C)CC(C)(c1ccc(O)cc1)c1ccc(O)cc1` reads “inactive”; that for `N#CS`, “inactive”; that for `Cc1cc(C)cc(C)c1`, “inactive”.
For the compound `CCCCCCCCCCCCBr`, the call was inactive.
As for `C#CCO`, the call was inactive.
The result for `O=C/C(Cl)=C(/Cl)C(=O)O` reads “inactive”.

The record behind these values is PubChem BioAssay (EPA / NIEHS).
